# Results as given in PubChem BioAssay (NCATS).
# Records with an inconclusive call do not appear. Active and inactive are the calls of the source. Calls come from the whole dose curve; as a rule, active = well fitted cell-killing curve with a large enough effect; inconclusive = small, poorly fitted or top-dose-only effect, or effect the other way; inactive = no such curve, though single readings can be large or run the other way.
# Assay: Quantitative High-Throughput drug screen in 47 multiple myeloma cell lines against the NCATS MIPE library collection: KHM11_PLB cell viability assay (AID 1918962); note: nearly all actives have a fitted effect of over 35% in size
# Settings: KHM11 myeloma cell viability, CellTiter-Glo ATP luminescence, 48 h; series mostly up to 45.8 µM
# Excerpt: PI: Beverly A. Mock Ph.D.
# Laboratory of Cancer Biology and Genetics,
# Center for Cancer Research, National Cancer Institute,
# National Institute of Health, Bethesda, Maryland
# Drug resistance and disease progression are common in multiple myeloma (MM) patients, underscoring the need for new therapeutic combinations. […] We hypothesized that effective combinations would reduce MYC expression and enhance p16 activity. […] These preclinical data identify potentially useful drug combinations for evaluation in drug-resistant MM and reveal potential mechanisms of combined drug sensitivity.
# Described herein is the primary MIPE qHTS used to cherrypick compounds. Validated compounds were then further tested for potential synergistic activiy.
# [1] Peat TJ, Gaikwad SM, Dubois W, Gyabaah-Kessie N, Zhang S, Gorjifard S, Phyo Z, Andres M, Hughitt VK, Simpson RM, Miller MA, Girvin AT, Taylor A, Williams D, D'Antonio N, Zhang Y, Rajagopalan A, Flietner E, Wilson K, Zhang X, Shinn P, Klumpp-Thomas C, McKnight C, Itkin Z, Chen L, Kazandijian D, Zhang J, Michalowski AM, Simmons JK, Keats J, Thomas CJ, Mock BA. Drug combinations identified by high-throughput screening promote cell cycle transition and upregulate Smad pathways in myeloma. Cancer Lett. 2023 Aug 1;568:216284. doi: 10.1016/j.canlet.2023.216284. Epub 2023 Jun 24. PMID: 37356470; PMCID: PMC10408729.
# SEQUENCE No. (e.g., 1, 2, 3, etc.); […] (e.g., Cells, Incubation, Reagent, etc.); VALUE and DESCRIPTION.
# 1; Cells; 5 uL; white, solid bottom 1536-well Greiner assay plate.
# 2; Compounds; 23 nL; Kalypsis pin tool (Wako USA) equipped with a 1536-well pin head to transfer to the assay plates.
# 3; Incubation; 48 hours; 37C incubation.
# 4; Reagent;5uL; CellTiter Glo (Promega).
# 5; Detector; 425V; Luminescence; Viewlux PerkinElmer.
# NOTES (numbers refer to Sequence numbers above)
# 1. The cell-based screening methods employed in this study were like those previously published. Briefly, the corresponding myeloma cell lines were screened in 1,536-well plates with 500 cells, 5-uL per well for inhibition of cell viability (assessed by measuring ATP levels with CellTiterGlo).
# 2. NCATS MIPE 4.0 library of approved and investigational drugs were added using the Kalypsis pin tool. Wells treated with DMSO only for 100% viability and media only wells for 0% viability were used as controls.
# 3. The assay plates were covered and incubated for 48 hours in a 37C, 5% CO2 incubator with controlled humidity.
# 4. After 48 hours, CellTilter-GloTM luminescent substrate mix (Promega) reagent was added to the assay plate and plates we incubated for 5 min at room temperature.
# 5. Signal was measured as median relative luminescence units on a ViewLux (PerkinElmer) multiplate reader.
# [1] Heske CM, Davis MI, Baumgart JT, Wilson K, Gormally MV, Chen L, Zhang X, Ceribelli M, Duveau DY, Guha R, Ferrer M, Arnaldez FI, Ji J, Tran HL, Zhang Y, Mendoza A, Helman LJ, Thomas CJ. Matrix Screen Identifies Synergistic Combination of PARP Inhibitors and Nicotinamide Phosphoribosyltransferase (NAMPT) Inhibitors in Ewing Sarcoma. Clin Cancer Res. 2017 Dec 1;23(23):7301-7311. doi: 10.1158/1078-0432.CCR-17-1121. Epub 2017 Sep 12. PMID: 28899971; PMCID: PMC6636827.
# Potency is the fitted concentration of half-maximal effect.
row,Structure (SMILES),Potency
1,CC(C)(C)C(=O)OCOP(=O)(COCCn1cnc2c(N)ncnc21)OCOC(=O)C(C)(C)C,0.935 µM (active)
2,CN1CCCC(n2nc(Cc3ccc(Cl)cc3)c3ccccc3c2=O)CC1 (stereo not given),6.62 µM (active)
3,COc1cc(NCc2ccc3nc(N)nc(N)c3c2C)cc(OC)c1OC,8.33 µM (active)
4,COc1cc2nc(N3CCCN(C)CC3)nc(NC3CCN(Cc4ccccc4)CC3)c2cc1OC,2.35 µM (active)
5,CNS(=O)(=O)CCc1ccc2[nH]cc(C3CCN(C)CC3)c2c1,1.18 µM (active)
6,Nc1nc(F)nc2c1ncn2[C@@H]1O[C@H](CO)[C@@H](O)[C@@H]1O,0.187 µM (active)
7,CC1=C(C(=O)O)N2C(=O)[C@@H](NC(=O)C(N)c3ccccc3)[C@H]2SC1 (stereo not given in full),inactive
8,Cc1onc(-c2ccccc2Cl)c1C(=O)N[C@@H]1C(=O)N2[C@@H]1SC(C)(C)[C@@H]2C(=O)O,inactive
9,COc1cc([C@@H]2c3cc4c(cc3[C@H](O)[C@H]3COC(=O)[C@H]23)OCO4)cc(OC)c1OC,inactive
10,CC(C)C[C@H](NC(=O)[C@H](CCc1ccccc1)NC(=O)CN1CCOCC1)C(=O)N[C@@H](Cc1ccccc1)C(=O)N[C@@H](CC(C)C)C(=O)[C@@]1(C)CO1,0.001 µM (active)
11,COc1ccc2cc3[n+](cc2c1OC)CCc1cc2c(cc1-3)OCO2,8.33 µM (active)
12,OCc1ccc(-c2nn(Cc3ccccc3)c3ccccc23)o1,2.64 µM (active)
13,CCc1c2c(nc3ccc(OC(=O)N4CCC(N5CCCCC5)CC4)cc13)-c1cc3c(c(=O)n1C2)COC(=O)[C@]3(O)CC,1.48 µM (active)
14,CNC(=O)c1cc(Oc2ccc(NC(=O)Nc3ccc(Cl)c(C(F)(F)F)c3)cc2)ccn1,11.8 µM (active)
15,CC(=O)[C@H]1CC[C@H]2[C@@H]3CC=C4C[C@@H](O)CC[C@]4(C)[C@H]3CC[C@]12C,inactive
16,CC(=O)CC(c1ccccc1)c1c(O)c2ccccc2oc1=O (stereo not given),inactive
17,Cc1cc(NS(=O)(=O)c2ccc(N)cc2)no1,inactive
18,CO[C@@H]1[C@@H](OC(N)=O)[C@@H](O)[C@H](Oc2ccc3c(O)c(NC(=O)c4ccc(O)c(CC=C(C)C)c4)c(=O)oc3c2C)OC1(C)C,2.64 µM (active)
19,CC(C)(C)NC(=O)[C@H]1CC[C@H]2[C@@H]3CC[C@H]4NC(=O)C=C[C@]4(C)[C@H]3CC[C@]12C,1.18 µM (active)
20,CNNCc1ccc(C(=O)NC(C)C)cc1,inactive

row,Structure (SMILES),Potency
1,Cn1nnc2c(C(N)=O)ncn2c1=O,inactive
2,C1CCC(C(CC2CCCCN2)C2CCCCC2)CC1 (stereo not given),11.8 µM (active)
3,C#CCN[C@@H]1CCc2ccccc21,inactive
4,COc1c(N2CCNC(C)C2)c(F)cc2c(=O)c(C(=O)O)cn(C3CC3)c12 (stereo not given),inactive
5,CCOC(=O)[C@H](CCc1ccccc1)N[C@H]1CCc2ccccc2N(CC(=O)O)C1=O,37.2 µM (active)
6,O=C(O)CSCC(=O)NC1CCSC1=O (stereo not given),inactive
7,NC1(c2ccc(-c3nc4ccn5c(=O)[nH]nc5c4cc3-c3ccccc3)cc2)CCC1,5.9 µM (active)
8,N=C(N)c1ccc(OCCCCCOc2ccc(C(=N)N)cc2)cc1,3.32 µM (active)
9,CC(=O)Oc1ccccc1C(=O)Nc1ncc([N+](=O)[O-])s1,21.5 µM (active)
10,CCOCC(O)COc1ccc(NC(=O)CC[S+](C)C)cc1 (stereo not given),inactive
11,CCCc1nc(C)c2c(=O)[nH]c(-c3cc(S(=O)(=O)N4CCN(CC)CC4)ccc3OCC)nn12,9.35 µM (active)
12,Cc1oc(=O)oc1CN1CCN(c2cc3c(cc2F)c(=O)c(C(=O)O)c2n3C(C)S2)CC1 (stereo not given),inactive
13,CCc1cc(C(N)=S)ccn1,inactive
14,C[C@@H]1C[C@H]2[C@@H]3CCC4=CC(=O)C=C[C@]4(C)[C@@]3(Cl)[C@@H](O)C[C@]2(C)[C@@]1(OC(=O)c1ccco1)C(=O)CCl,9.35 µM (active)
15,Cc1cccc(N(C)C(=S)Oc2ccc3ccccc3c2)c1,inactive
16,CC(C)(C#N)c1cc(Cn2cncn2)cc(C(C)(C)C#N)c1,inactive
17,CC(C)C1CCC(C(=O)N[C@H](Cc2ccccc2)C(=O)O)CC1 (stereo not given in full),inactive
18,CCCc1cc(C(N)=S)ccn1,inactive
19,CNC1CCCN(c2c(F)cc3c(=O)c(C(=O)O)cn(C4CC4)c3c2OC)C1 (stereo not given),inactive
20,NC(N)=NC(N)=NCCc1ccccc1,16.6 µM (active)
